This note sets out measurements from PubChem BioAssay (Tox21).

“And” between values parts separate entries of the source, which are not always exact repeats. Equal values may be shown once. Results filed as inconclusive are left out. The source holds several records for some structures; these can differ, active in one and inactive in another. The source made the active and inactive calls. Unless noted, calls follow the shape of the dose curve; as a rule, active = well fitted curve in the direction sought with a large enough effect in the repeat runs; inconclusive = weak or mixed curves; inactive = no such curve, though single readings can be large; an effect the other way counts as inactive or inconclusive.

Experiment [1] can be described thus: qHTS assay to identify small molecule antagonists of the estrogen related receptor (ERR) signaling pathway from Tox21 library - cell viability counter screen (AID 1224834). Also: nearly all actives have a fitted effect of over 30% in size. In outline:
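In this quantitative HTS format, ERR cells receive compounds in DMSO and are incubated for 17.5 h at 37 C. Live-cell protease activity is then detected with CellTiter-Fluor.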

In experiment [2] the target is Luciferin 4-monooxygenase (Photinus pyralis) (UniProt P08659). The experiment in a line: qHTS assay to identify small molecule inhibitors of firefly luciferase (AID 1224835). Also: nearly all actives have a fitted effect of over 25% in size. Also: potency is read from the fitted curve at half-maximal effect. The procedure, abridged:
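Biochemical qHTS: compounds run as interplate titrations against purified firefly enzyme, with D-luciferin and ATP each at its KM concentration. Light output recorded by CCD imaging.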
On the technique in general: qHTS replaces the single test concentration by a dilution series.

The nature of experiment [3]: qHTS assay to identify small molecule antagonists of the constitutive androstane receptor (CAR) signaling pathway - cell viability counter screen (AID 1224837). Also: nearly all actives have a fitted effect of over 45% in size. The procedure, abridged:
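In quantitative HTS format, compounds at 15 concentrations were applied to HepG2 cells double-transfected with hCAR and CYP2B6-2.2kb under 50 nM CITCO stimulation; live-cell protease activity was read after 23 hr via CellTiter-Fluor.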

Experiment [4] has as its target Nuclear receptor subfamily 1 group I member 3 (Homo sapiens) (UniProt Q14994). The experiment in a line: qHTS assay to identify small molecule antagonists of the constitutive androstane receptor (CAR) signaling pathway (AID 1224838). Also: nearly all actives have a fitted effect of over 40% in size. In outline:
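CITCO-stimulated (50 nM final) HepG2 cells stably transfected with hCAR and CYP2B6-2.2kb luciferase were exposed to compounds at 15 concentrations for 24 h at 37 C/5% CO2. A luciferase reagent was added and luminescence recorded after 30 min.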

Experiment [5] can be described thus: qHTS assay to identify small molecule antagonists of the estrogen related receptor signaling pathway with the pleiotropic PPARgamma coactivator (PGC) from Tox21 10K library - cell viability counter screen (AID 1224840; active = well fitted cell-killing curve with a large enough effect in the repeat runs, not every such curve was filed as active; also: nearly all actives have a fitted effect of over 40% in size). In outline:
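Viability counter screen, PGC/ERR cells: 17.5 h compound exposure at 37 C, CellTiter-Fluor fluorescence endpoint.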

Experiment [6] in a line: qHTS assay to identify small molecule antagonists of the estrogen related receptor signaling pathway with the pleiotropic PPARgamma coactivator (PGC) from Tox21 10K library (AID 1224841; call rule not given here; also: actives are mostly falling curves and most rising ones were filed inactive; nearly all actives have a fitted effect of over 50% in size). The procedure, abridged: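 In the PGC/ERR line, DMSO solutions of test chemicals are pin-delivered to 2,000 cells/well six hours after dispensing. Following eighteen hours' incubation, One-Glo reagent is added and luminescence recorded.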

The nature of experiment [7]: qHTS assay to identify small molecule agonists of the estrogen related receptor signaling pathway with the pleiotropic PPARgamma coactivator (PGC) from Tox21 10K library (AID 1224842). Also: nearly all actives have a fitted effect of over 15% in size. In outline:
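PGC/ERR reporter cell line, 2,000 cells per well, incubated 6 h at 37 C before 23 nL compound in DMSO was added. After 18 h at 37 C, One-Glo luminescence read following 30 min at room temperature.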

The target in experiment [8] is Thyrotropin receptor (Homo sapiens) (UniProt P16473). The experiment in a line: qHTS assay to identify small molecule agonists of the thyroid stimulating hormone receptor (TSHR) signaling pathway (AID 1224843; calls by dose curve; also: nearly all actives have a fitted effect of over 45% in size). The procedure, abridged:
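Agonist-mode screen: TSHR HEK293 cells received test chemicals for half an hour at room temperature, then HTRF cAMP detection reagents for one hour prior to fluorescence measurement. Each chemical ran as a 15-concentration series, triplicated.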

Experiment [9] can be described thus: qHTS assay to identify small molecule agonists of the hypoxia (HIF-1) signaling pathway - cell viability counter screen (AID 1224844; calls by dose curve; also: nearly all actives have a fitted effect of over 50% in size). The procedure, abridged: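 Same wells as the HIF-1 reporter screen; ME-180 cells carrying HRE-bla, 17 hr treatment at 37C; CellTiter-Glo luminescence read after 30 min at room temperature.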
The nature of experiment [10]: qHTS assay to identify small molecule agonists of H2AX (AID 1224845; active = well fitted activation curve with a large enough effect in the signal ratio in the repeat runs, not every such curve was filed as active; the % refers to the signal ratio). The procedure, abridged: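 Wild-type CHO-K1 cells, plated overnight, exposed 3hr at 37C to 15 concentrations (0.76% DMSO final). Lysed, then HTRF anti-pH2AX (S139) cryptate and anti-H2AX-d2 antibodies, 24 hr room temperature; 665/620 nm emission read.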
A short description of experiment [11]: qHTS assay to identify small molecule agonists of the hypoxia (HIF-1) signaling pathway (AID 1224846; active = well fitted activation curve with a large enough effect in the signal ratio in the repeat runs, not every such curve was filed as active; the % refers to the signal ratio). In outline:
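In ME-180 cells bearing an HRE-bla construct, 17 h treatment with DMSO-dissolved compounds at 37C was followed by CCF4-AM loading to quantify reporter induction.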

Experiment [12] can be described thus: qHTS assay to identify small molecule agonists of H2AX - cell viability counter screen (AID 1224847; calls by dose curve; also: top concentration of the series differs between compounds; nearly all actives have a fitted effect of over 30% in size). In outline:
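Cells plated first: CHO-K1, 1000 per well in 10% FBS medium, incubated overnight at 37C. Then 15-point compound titration added (final DMSO 0.76%) for 3 hr. Finally CellTiter-Glo added and luminescence read.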

Experiment [13] is described as follows: qHTS assay to identify small molecule antagonists of the estrogen related receptor (ERR) signaling pathway from Tox21 library (AID 1224848). Also: nearly all actives have a fitted effect of over 50% in size. Also: potency is read from the fitted curve at half-maximal effect. In outline:
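Quantitative high-throughput format: ERR reporter cells (2,000/well) pre-incubated 6 h, treated 18 h at 37 C with compounds in DMSO alongside positive and negative controls, then read by ONE-Glo luminescence.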

The nature of experiment [14]: qHTS assay to identify small molecule agonists of the estrogen related receptor (ERR) signaling pathway from Tox21 library (AID 1224849; calls by dose curve; also: nearly all actives have a fitted effect of over 15% in size). Conditions: ERR reporter cell line, ONE-Glo luciferase, 18 h. In outline:
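Reporter cells (ERR, NTP source) treated with Tox21 10K compounds 18 h, 37 C. Readout: ONE-Glo luminescence, 30 min RT.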

A short description of experiment [15]: qHTS RealTime-Glo MT Cell Viability Assay in HepG2 cells - 24 hour (AID 1224867). Also: nearly all actives have a fitted effect of over 50% in size. In outline: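 HepG2 suspension premixed with RealTime-Glo reagents is plated at 600 cells per well and left 5 h at 37 C/5% CO2. Compounds in DMSO then go in, and bioluminescence reflecting viable cell number is recorded over 40 h.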
Experiment [16] in a line: qHTS RealTime-Glo MT Cell Viability Assay in HEK293 cells - 32 hour (AID 1224868). In outline:
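Reads taken at 0, 8, 16, 24, 32 and 40 h from the same wells. HEK293 cells (600/well) carried RealTime-Glo reagents from seeding, with compound added after a 5 h settle at 37 C.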

Experiment [17] in a line: A CellTox Green Cytotoxicity Assay to monitor cytotoxicity in HEK293 cells - 0 hour (AID 1224869). Also: nearly all actives have a fitted effect of over 50% in size. The procedure, abridged: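 Homogeneous no-lysis format: HEK293 cell suspension mixed with CellTox Green reagent, seeded, incubated 5 h at 37 C/5% CO2, then dosed by pintool with compound in DMSO.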
A short description of experiment [18]: qHTS RealTime-Glo MT Cell Viability Assay in HepG2 cells - 40 hour (AID 1224870). Also: nearly all actives have a fitted effect of over 50% in size. Also: potency is read from the fitted curve at half-maximal effect. In outline: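 HepG2 cells (600/well) mixed with RealTime-Glo MT reagent, settled 5 h at 37 C/5% CO2 before compound addition. Nonlytic NanoLuc luminescence from viable-cell prosubstrate reduction read repeatedly during 40 h treatment at 37 C.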
Experiment [19] deals with Nuclear receptor subfamily 1 group I member 3 (Homo sapiens) (UniProt Q14994). The experiment in a line: qHTS assay to identify small molecule agonists of the constitutive androstane receptor (CAR) signaling pathway (AID 1224839).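 Also: HepG2 cells stably carrying human CAR and a CYP2B6 luciferase reporter; nearly all actives have a fitted effect of over 15% in size.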 The procedure, abridged: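 HepG2-CYP2B6-hCAR cells, 2500/well, 4 h pre-incubation; compounds 15 conc.; PK11195 0.75 uM final; 24 h, 37 C/5% CO2; ONE-Glo luciferase read.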
Chain of Nuclear receptor subfamily 1 group I member 3 (Homo sapiens) (Q14994 whole entry, looked up): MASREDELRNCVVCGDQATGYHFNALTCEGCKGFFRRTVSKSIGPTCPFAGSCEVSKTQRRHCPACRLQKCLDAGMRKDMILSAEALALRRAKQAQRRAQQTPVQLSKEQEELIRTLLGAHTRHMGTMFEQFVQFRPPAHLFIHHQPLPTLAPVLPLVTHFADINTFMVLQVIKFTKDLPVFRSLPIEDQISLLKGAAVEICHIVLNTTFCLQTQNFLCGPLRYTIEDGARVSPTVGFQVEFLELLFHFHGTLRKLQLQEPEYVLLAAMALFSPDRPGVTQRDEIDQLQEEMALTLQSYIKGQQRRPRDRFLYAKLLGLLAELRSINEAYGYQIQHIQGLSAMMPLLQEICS

Experiment [20] in a line: qHTS assay to identify small molecule agonists of the constitutive androstane receptor (CAR) signaling pathway - cell viability counter screen (AID 1224836). Also: nearly all actives have a fitted effect of over 45% in size. The procedure, abridged: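 HepG2-CYP2B6-hCAR, 2500 cells/well, 4 h pre-incubation; cpd 15 conc + PK11195 0.75 uM final; 23 h, 37 C/5% CO2; CellTiter-Fluor, fluorescence.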
% is scaled to controls: 0 for no effect and ±100 for the full control effect.

Chain of Thyrotropin receptor (Homo sapiens) (P16473 whole entry, looked up): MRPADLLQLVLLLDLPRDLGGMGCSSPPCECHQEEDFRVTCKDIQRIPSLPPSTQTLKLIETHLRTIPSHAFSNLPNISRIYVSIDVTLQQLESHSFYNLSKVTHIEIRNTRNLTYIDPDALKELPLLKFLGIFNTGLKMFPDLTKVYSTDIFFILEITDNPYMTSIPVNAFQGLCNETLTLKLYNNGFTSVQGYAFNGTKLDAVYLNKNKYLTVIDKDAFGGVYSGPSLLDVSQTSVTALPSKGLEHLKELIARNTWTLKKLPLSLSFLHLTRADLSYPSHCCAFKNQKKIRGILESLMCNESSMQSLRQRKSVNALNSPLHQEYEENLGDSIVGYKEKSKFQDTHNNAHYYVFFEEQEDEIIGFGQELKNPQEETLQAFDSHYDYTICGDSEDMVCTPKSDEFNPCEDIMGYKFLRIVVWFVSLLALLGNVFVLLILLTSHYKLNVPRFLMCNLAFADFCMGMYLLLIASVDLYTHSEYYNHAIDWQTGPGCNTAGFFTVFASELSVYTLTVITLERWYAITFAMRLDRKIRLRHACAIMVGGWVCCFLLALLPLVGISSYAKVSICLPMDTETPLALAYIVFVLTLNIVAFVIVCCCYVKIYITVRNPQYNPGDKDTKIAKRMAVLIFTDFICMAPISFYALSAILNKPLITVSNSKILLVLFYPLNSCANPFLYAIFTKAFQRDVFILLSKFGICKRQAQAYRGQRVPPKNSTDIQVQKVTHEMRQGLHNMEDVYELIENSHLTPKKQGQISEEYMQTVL
Chain of Luciferin 4-monooxygenase (Photinus pyralis) (P08659 whole entry, looked up): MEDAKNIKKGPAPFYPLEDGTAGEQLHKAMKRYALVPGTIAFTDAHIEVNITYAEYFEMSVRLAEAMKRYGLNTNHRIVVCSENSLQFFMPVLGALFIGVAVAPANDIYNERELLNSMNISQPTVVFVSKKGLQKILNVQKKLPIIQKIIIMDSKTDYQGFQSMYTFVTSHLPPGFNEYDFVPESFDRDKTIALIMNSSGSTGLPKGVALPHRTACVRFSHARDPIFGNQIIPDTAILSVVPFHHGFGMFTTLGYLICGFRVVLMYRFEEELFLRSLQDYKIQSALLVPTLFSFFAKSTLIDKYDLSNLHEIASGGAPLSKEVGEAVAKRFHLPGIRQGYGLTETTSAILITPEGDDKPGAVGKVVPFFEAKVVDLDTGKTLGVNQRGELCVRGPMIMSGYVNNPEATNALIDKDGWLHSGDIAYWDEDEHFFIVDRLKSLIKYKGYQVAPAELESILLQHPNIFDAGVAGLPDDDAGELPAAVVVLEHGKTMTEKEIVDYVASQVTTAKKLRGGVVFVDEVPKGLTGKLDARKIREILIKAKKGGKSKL

As for `OC[C@@H](O)[C@@H](O[C@@H]1O[C@H](CO)[C@H](O)[C@H](O)[C@H]1O)[C@H](O)[C@@H](O)CO`, the Potency result in experiment [1], in experiment [2], in [3], in [4], in experiment [5] and in experiment [6] was “inactive” in each case. The Potency entry in experiment [7], in experiment [8], in experiment [9], in [10], in [12] and in experiment [13] was “inactive” each time. Moreover, the Potency result in experiment [15], in experiment [16], in experiment [17] and in experiment [18] was “inactive” throughout. Besides, the outcome in experiment [11] was inactive. Also, the activity change, positive = activation was 4.37% (inactive) in experiment [14] (at 42.5 µM (top of the series)) and 5.88% (inactive) in experiment [14] (at 92.4 µM (top of the series)).

Take `CCCCCCCCCCCCO`: the Potency entry in [1], in experiment [3], in experiment [4], in experiment [19], in experiment [5] and in experiment [8] was “inactive” in each case. Moreover, the Potency entry in [9], in [10], in experiment [12], in experiment [15], in [16] and in [17] was “inactive” each time. In addition, the Potency result in [18] was “inactive”. Moreover, the Potency in experiment [2] was 31.3 µM (active). The compound was called inactive in [11].

Consider `CN(C)/N=N/c1nc[nH]c1C(N)=O`, for which the Potency result in [1], in experiment [2], in experiment [20], in experiment [5], in experiment [6] and in experiment [7] was “inactive” each time. Further, the Potency result in experiment [8], in [9], in [10], in experiment [12], in experiment [15] and in experiment [16] was “inactive” each time. The Potency entry in experiment [17] and in experiment [18] was “inactive” throughout. The Potency in experiment [13] was 69.6 µM (active). The activity change, positive = activation in [14] (at 42.5 µM (top of the series)) is -23.2% (inactive); in [14] (at 92.4 µM (top of the series)), -35.6% (inactive).

As for `[Na+]`, the Potency result in experiment [1], in experiment [2], in experiment [20], in experiment [4], in experiment [19] and in [5] was “inactive” each time. The Potency result in experiment [9], in experiment [10], in experiment [12], in [15], in experiment [16] and in experiment [17] was “inactive” in each case. For the same compound, in experiment [11], the result was inactive. Further, the Potency entry in [18] is “inactive and 38.9 µM (active)”.

`Cc1ccc(C)c(O)c1`: the Potency result in experiment [1], in experiment [2], in [3], in experiment [4], in [5] and in experiment [8] was “inactive” in each case. Further, the Potency result in [9], in experiment [10], in [12], in experiment [15], in experiment [16] and in experiment [17] was “inactive” in each case. Moreover, the Potency entry in experiment [18] was “inactive”. For the same compound, the result in experiment [11] was inactive.

For the compound `CC(=O)[C@H]1CC[C@H]2[C@@H]3CC=C4C[C@@H](O)CC[C@]4(C)[C@H]3CC[C@]12C`, the Potency entry in experiment [1], in [2], in experiment [20], in experiment [4], in [19] and in experiment [5] was “inactive” each time. The Potency result in [6], in experiment [7], in experiment [8], in experiment [9], in experiment [10] and in [12] was “inactive” each time. Also, the Potency result in experiment [13], in experiment [15], in [16], in experiment [17] and in experiment [18] was “inactive” each time. In [11], the call was inactive. Further, the figures for the activity change, positive = activation in experiment [14] (at 42.5 µM (top of the series)) and in experiment [14] (at 92.4 µM (top of the series)) were -14.3% (inactive) and -23.4% (inactive), respectively.

Regarding `C=C[Si](OCCOC)(OCCOC)OCCOC`, the Potency result in [1], in [2], in experiment [20], in [4], in [19] and in experiment [5] was “inactive” in each case. Further, the Potency result in experiment [8], in experiment [9], in experiment [10], in experiment [12], in experiment [15] and in experiment [16] was “inactive” each time. The Potency result in experiment [17] and in [18] was “inactive” throughout. Further, in experiment [11], the compound was called inactive.
